What was measured:
Experiment in all cases: log2 ratio of Biotin-Ahx-Ub-VS probe labelling (fragment/DMSO); higher = less target engagement (more negative = stronger competition), active = hit call of the paper (q ≤ 0.05, log2 ratio ≤ -1)
Conditions in all cases: compound concentration: 200 uM; treatment time: 3 h
USP19 = biological target: T1, USP19 (UniProt O94966)
T1 sequence (whole entry): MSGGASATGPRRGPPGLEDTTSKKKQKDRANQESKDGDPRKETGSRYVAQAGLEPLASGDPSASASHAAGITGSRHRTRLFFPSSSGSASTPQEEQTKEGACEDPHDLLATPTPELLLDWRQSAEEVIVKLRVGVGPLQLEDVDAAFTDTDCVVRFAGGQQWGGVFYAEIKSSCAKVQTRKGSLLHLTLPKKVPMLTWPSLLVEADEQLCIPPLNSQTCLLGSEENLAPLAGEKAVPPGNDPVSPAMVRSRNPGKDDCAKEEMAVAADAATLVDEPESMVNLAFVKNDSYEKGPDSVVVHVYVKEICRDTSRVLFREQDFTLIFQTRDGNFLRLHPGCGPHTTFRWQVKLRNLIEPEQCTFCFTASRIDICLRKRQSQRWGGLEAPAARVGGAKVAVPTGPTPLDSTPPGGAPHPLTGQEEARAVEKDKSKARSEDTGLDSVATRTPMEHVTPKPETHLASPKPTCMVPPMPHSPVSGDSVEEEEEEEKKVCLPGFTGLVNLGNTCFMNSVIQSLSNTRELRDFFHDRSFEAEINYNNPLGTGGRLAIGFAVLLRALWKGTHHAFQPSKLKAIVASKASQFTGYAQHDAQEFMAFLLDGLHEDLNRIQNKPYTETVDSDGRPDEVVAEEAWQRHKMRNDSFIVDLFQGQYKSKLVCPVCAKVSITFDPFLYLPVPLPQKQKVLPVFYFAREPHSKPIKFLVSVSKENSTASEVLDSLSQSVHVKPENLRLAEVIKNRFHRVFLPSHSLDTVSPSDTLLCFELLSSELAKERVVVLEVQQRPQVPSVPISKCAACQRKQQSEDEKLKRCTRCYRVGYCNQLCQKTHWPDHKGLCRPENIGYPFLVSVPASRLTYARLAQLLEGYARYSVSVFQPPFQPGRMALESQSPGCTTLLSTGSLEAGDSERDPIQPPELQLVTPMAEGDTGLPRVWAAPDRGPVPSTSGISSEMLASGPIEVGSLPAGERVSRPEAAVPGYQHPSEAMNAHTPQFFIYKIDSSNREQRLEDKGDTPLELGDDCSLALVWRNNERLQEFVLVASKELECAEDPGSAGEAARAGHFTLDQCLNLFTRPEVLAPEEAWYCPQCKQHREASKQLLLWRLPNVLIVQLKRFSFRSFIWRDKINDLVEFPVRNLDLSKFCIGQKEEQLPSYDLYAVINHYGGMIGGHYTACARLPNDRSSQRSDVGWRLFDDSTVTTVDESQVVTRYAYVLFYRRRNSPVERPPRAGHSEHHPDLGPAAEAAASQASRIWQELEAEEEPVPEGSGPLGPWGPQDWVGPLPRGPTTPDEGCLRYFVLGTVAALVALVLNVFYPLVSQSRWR
Procedure, shortened: (§1)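 Labelling with Biotin-Ahx-Ub-VS (0.5 µM final, 1 h) followed a 3 h triplicate treatment of HEK293T lysate (495 µg per sample, Tris/CHAPS/IGEPAL buffer with protease inhibitors) with fragment at 200 µM or vehicle. Labelled DUBs were NeutrAvidin-enriched, digested with LysC and trypsin, and run by diaPASEF LC-MS/MS. The values, average log2 fragment/vehicle ratios by unpaired t-test, come from global-median-normalised Spectronaut label-free quantities. Proteins with ≥2 unique peptides were used.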

USP24 = USP24 (UniProt Q9UPU5)
Procedure, shortened: as §1

USP25 = biological target: T2, USP25 (UniProt Q9UHP3)
T2 sequence (whole entry): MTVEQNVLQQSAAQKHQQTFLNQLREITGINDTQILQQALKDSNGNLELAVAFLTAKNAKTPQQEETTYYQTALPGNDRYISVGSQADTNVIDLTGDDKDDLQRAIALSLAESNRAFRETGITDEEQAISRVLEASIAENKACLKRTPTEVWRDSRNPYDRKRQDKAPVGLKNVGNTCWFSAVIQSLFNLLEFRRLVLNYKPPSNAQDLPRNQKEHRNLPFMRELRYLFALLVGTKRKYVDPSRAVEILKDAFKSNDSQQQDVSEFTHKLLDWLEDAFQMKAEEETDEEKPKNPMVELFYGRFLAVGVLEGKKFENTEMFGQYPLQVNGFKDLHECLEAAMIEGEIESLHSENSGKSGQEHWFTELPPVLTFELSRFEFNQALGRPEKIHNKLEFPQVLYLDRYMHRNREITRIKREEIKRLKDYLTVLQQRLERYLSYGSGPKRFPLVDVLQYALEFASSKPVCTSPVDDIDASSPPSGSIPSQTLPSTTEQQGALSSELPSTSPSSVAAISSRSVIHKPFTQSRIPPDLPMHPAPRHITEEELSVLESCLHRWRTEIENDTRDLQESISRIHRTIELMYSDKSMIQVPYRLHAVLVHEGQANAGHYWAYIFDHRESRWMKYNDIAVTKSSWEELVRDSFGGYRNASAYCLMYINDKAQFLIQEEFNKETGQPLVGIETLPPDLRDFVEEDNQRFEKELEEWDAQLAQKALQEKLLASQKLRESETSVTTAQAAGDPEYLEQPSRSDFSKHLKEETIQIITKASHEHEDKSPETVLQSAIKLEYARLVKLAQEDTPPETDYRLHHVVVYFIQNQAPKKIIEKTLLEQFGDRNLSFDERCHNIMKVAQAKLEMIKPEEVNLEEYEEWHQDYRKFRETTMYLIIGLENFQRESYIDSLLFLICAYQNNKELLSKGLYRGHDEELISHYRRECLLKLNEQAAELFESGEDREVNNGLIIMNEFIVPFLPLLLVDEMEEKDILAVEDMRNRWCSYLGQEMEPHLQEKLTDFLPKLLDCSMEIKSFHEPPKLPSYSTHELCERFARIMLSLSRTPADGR
Procedure, shortened: as §1

USP28 = biological target: T3, USP28 (UniProt Q96RU2)
T3 sequence (whole entry): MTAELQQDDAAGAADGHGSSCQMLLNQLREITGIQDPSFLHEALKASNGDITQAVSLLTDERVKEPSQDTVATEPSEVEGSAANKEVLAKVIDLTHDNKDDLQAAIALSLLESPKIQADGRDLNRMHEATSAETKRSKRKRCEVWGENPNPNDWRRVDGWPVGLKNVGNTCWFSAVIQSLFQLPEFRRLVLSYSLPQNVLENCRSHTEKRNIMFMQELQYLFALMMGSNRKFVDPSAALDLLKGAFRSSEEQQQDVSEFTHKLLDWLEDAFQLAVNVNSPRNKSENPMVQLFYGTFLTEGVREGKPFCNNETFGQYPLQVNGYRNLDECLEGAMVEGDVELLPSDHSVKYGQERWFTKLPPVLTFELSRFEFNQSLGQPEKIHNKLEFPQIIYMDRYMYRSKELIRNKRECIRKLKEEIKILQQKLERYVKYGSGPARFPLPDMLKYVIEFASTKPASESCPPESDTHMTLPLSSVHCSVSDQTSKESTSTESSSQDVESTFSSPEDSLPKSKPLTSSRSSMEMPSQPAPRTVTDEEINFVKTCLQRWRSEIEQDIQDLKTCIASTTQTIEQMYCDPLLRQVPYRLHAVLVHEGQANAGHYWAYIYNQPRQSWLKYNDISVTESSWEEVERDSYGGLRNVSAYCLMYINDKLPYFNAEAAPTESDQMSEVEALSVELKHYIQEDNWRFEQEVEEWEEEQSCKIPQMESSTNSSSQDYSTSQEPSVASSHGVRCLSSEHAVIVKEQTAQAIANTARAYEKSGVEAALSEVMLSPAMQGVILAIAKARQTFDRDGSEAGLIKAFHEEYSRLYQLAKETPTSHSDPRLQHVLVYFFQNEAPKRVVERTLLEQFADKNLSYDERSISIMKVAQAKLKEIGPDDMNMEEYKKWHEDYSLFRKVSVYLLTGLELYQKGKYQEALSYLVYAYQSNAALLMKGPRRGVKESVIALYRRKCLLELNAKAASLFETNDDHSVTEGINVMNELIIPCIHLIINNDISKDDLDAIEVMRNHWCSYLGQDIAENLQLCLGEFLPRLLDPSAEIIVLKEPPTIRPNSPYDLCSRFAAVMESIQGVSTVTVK
Procedure, shortened: as §1

Measured: log2 ratio of Biotin-Ahx-Ub-VS probe labelling

USP24, sequence (Q9UPU5 whole entry): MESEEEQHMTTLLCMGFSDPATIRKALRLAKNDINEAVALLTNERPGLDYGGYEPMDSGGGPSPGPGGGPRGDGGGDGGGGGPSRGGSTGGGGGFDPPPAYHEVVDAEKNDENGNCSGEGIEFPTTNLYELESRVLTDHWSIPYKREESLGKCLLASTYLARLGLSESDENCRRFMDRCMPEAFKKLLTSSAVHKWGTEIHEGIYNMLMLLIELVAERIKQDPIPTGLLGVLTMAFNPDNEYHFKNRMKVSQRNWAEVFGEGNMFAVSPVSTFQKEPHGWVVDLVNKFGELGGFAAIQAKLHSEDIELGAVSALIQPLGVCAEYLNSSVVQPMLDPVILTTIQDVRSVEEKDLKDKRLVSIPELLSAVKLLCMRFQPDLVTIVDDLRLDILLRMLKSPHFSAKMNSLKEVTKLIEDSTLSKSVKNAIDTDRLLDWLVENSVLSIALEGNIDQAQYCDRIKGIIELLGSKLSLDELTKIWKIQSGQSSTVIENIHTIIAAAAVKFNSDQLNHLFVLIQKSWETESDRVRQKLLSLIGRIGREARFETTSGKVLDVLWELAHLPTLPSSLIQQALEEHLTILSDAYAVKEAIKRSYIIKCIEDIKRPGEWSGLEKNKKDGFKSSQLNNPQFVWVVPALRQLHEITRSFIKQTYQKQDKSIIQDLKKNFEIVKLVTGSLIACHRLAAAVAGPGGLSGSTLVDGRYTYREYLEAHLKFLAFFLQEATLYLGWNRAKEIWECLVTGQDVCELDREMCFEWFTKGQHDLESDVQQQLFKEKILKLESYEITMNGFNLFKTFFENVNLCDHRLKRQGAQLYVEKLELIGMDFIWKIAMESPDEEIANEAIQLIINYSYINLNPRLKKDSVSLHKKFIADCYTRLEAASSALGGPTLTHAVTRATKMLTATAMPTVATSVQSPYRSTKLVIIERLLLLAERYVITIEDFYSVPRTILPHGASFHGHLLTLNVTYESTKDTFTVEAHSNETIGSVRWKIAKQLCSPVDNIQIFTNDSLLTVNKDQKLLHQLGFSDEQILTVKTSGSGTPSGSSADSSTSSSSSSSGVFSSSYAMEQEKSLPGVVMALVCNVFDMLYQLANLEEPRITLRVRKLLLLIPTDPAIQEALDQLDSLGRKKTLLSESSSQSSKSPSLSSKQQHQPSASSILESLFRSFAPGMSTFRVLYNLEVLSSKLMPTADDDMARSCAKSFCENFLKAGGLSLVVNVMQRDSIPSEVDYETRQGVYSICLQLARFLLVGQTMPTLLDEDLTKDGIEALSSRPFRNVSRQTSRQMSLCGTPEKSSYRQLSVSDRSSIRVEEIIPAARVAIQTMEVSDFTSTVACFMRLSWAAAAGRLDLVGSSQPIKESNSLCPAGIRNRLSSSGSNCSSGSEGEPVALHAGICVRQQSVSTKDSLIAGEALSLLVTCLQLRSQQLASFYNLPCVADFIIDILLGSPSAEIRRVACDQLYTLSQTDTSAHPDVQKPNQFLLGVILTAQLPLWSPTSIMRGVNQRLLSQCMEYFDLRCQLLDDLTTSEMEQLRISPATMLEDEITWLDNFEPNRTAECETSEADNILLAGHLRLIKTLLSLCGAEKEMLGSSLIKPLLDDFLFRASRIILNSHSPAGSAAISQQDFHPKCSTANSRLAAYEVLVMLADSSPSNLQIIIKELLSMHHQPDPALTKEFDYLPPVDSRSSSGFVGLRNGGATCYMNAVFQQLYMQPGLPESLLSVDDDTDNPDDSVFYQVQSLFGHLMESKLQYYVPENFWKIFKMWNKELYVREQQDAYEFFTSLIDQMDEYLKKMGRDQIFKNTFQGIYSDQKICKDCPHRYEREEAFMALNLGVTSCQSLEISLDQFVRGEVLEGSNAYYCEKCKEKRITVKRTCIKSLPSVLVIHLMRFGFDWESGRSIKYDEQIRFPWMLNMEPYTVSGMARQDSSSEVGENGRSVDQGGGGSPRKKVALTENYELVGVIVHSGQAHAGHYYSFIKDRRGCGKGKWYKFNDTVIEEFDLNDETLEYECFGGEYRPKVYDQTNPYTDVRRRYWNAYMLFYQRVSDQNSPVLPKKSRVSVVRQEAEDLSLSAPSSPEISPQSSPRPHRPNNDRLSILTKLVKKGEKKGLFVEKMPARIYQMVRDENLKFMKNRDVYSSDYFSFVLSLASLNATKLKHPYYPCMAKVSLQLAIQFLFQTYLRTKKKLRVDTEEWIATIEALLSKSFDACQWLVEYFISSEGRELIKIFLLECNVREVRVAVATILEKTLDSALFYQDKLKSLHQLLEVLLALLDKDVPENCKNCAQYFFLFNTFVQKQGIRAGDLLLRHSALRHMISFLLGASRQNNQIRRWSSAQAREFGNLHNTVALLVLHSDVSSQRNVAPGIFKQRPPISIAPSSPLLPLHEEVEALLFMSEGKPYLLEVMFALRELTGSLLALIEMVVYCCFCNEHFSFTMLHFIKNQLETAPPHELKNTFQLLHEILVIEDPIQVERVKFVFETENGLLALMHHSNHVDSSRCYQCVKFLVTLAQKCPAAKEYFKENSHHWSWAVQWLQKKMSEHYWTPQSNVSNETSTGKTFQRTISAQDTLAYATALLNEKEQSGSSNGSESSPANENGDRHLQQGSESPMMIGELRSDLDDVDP

O=C(CCl)NCC(=O)N1CCCC1
inactive: USP19 0.114 | USP24 -0.074 | USP25 0.037 | USP28 -0.302
